A selection: hits, their analogues and other compounds. The true share with any hit is near 3.5%.
Pf apPOL inh – Pf-apPOL DNA polymerase inhibition; Recombinant Pf-apPOL, molecular beacon fluorescence, 1.5 h; inhibition, % at 10 µM; 210,000 tested, 0.25% active; AID 1794808
mHTT CaM bind – mHTT-calmodulin interaction abrogation | P42858 | AlphaScreen His-mHTT/GST-CaM binding, luminescence | inhibition, % at 15 µM | 190,000 tested, 3.6% active | AID 1671202;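 further: 0% = both proteins with DMSO and 100% = one protein alone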
An asterisk follows results filed as active; i = inactive; nt = no result given. No stated cut-off is given here; in the data, active means inhibition above about 50%; inactive means the rest.

SMILES	Pf apPOL inh	mHTT CaM bind
Cc1ccc(CNC(=O)C2(C)CCCN(C(=O)Nc3cccc(Cl)c3C)C2)cc1 (centres undefined)	-5.6	4.2
Cc1cc(C)cc(NC(=O)CSc2cn(CCNC(=O)c3ccc(F)cc3)c3ccccc23)c1	4.5	78.0*
Cc1nc2ccccc2c(=O)n1Cc1ccco1	-1.8	-0.3
Cc1ccc(NC(=O)c2ccc(Cl)cc2)cc1F	-2.4	-8.7
CCOc1c(C)cc(-c2ncccc2O)cc1C	-0.2	-0.8
Cc1ccccc1-c1nc(COc2ccc3c(c2)OCO3)no1	-1.3	17.4
OCCN1CCN(C2CCN(Cc3cc(Br)ccc3O)CC2)CC1	-24.8	0.4
CCNC(=O)C1Cc2ccc(OC)cc2N2CCN(c3ccc(C)cc3)CC12 (centres undefined)	1.3	64.1*
COc1cccc(N2COc3cc(C)c(Cl)c(C)c3C2)c1	-3.6	98.0*
CCc1ccccc1NC(=O)Cn1ccc2c(=O)[nH]ccc21	29.7	22.9
COc1ccccc1OCC(O)CN1CCN(c2ccc(F)cc2)CC1 (centres undefined)	-10.2	-14.0
Cc1cccc(CNC(=O)C2CCN(c3ccc(Cl)cc3)C2=O)c1 (centres undefined)	-1.7	3.3
CCC1CCCCN1C/C=C/c1ccccc1[N+](=O)[O-] (centres undefined)	0.1	-7.8
CC(C)CNC(=O)c1cncc(-c2ccc(F)cc2F)c1	36.8	1.2
O=C(CSc1nnc(-c2ccco2)c(-c2ccco2)n1)Nc1cccc([N+](=O)[O-])c1	4.1	98.0*
CCOc1ccc(CCNC(=O)CC2CCN(C(=O)C3CCCCC3)CC2)cc1	-16.3	20.8
O=C(Nc1cccc(C(F)(F)F)c1)c1cc2cc(Cl)ccc2oc1=O	-0.2	-6.0
O=C(c1cc2ccccc2[nH]1)N1CCC2(CC1)NC(=O)N(Cc1ccc(Cl)cc1)C2=O	-1.5	99.0*
O=c1cc(O)c2sc3[nH]c(=O)c([N+](=O)[O-])cc3c2[nH]1	nt	15.7
COc1nccnc1N1CCC(NS(C)(=O)=O)C1 (centres undefined)	-6.5	-7.8
CC(C)(C)C(O)CCNC(=O)c1ccc(Br)cc1 (centres undefined)	-2.9	-10.4
CCc1ccc(NS(=O)(=O)c2cc(Cl)ccc2OC)cc1	-11.6	-8.3
O=C(N=Nc1c(O)[nH]c2ccc(Br)cc12)c1ccco1	79.5*	nt
COc1ccc(C(C)NC(C)=O)cc1OC (centres undefined)	-6.2	-8.2
CC(=O)N(C)c1ccc(N=C2C(=O)Nc3cc(Br)c(C)cc32)cc1	-8.6	5.0
SMILES	Pf apPOL inh	mHTT CaM bind
CCCNC(=O)c1ccc2c(c1)n(Cc1ccccc1)c(=O)c1ccnn12	-2.3	-3.1
COc1ccc(CN2CCCC(C(=O)N3CCN(C)CC3)C2)cc1 (centres undefined)	-0.3	-0.9
CC(C)c1ccccc1NC(=O)c1c(F)c(F)c(F)c(F)c1F	-1.8	-5.2
COc1ccc(NS(=O)(=O)c2cc3c(s2)CCN(C(=O)C2CC2)C3)cc1OC	0.4	12.6
COc1ccccc1CC(=O)N1CCCC1c1ccc(C)cc1 (centres undefined)	-1.7	-4.5
C=C(C)CN(CC)C(=O)c1ccc(-c2ccc3c(c2)OCCO3)s1	1.6	-52.6
CCN1C(=O)NC(=O)/C(=C/c2cn(CCOc3ccc(F)cc3)c3ccccc23)C1=O	-4.0	13.0
COc1ccccc1NCC(=O)c1ccc(C)c(C)c1	64.6*	34.0
CCOc1ccc(CC(=O)NC2(c3nc(CC)no3)CCCCC2)cc1	2.9	-10.1
Cc1ccc(C)c(S(=O)(=O)N2CCc3c(c(COc4ccccc4)nn3C)C2)c1	-3.6	-8.9
O=Cc1cc(Br)c(Sc2ccc(Cl)cc2)o1	-5.8	60.7*
COc1ccc(-c2nn(Cc3ccccc3F)c(=O)c3nc(C)sc23)cc1OC	-8.5	64.8*
CCN(CC)C(=O)CC[C@H]1CC[C@]2(CCCN(C(=O)c3ccno3)C2)O1	-8.9	-6.5
O=C(Cn1cnc([N+](=O)[O-])n1)Nc1cc(Oc2cccnc2)cc([N+](=O)[O-])c1	2.4	6.0
Fc1cccc(-c2nnc(SCc3nc4ccccc4[nH]3)n2-c2ccccc2)c1	-3.6	-9.2
Cc1nn(Cc2ccc(Cl)cc2)c(C)c1NC(=O)c1noc2c1CCCC2	-1.5	95.7*
Cc1ccc(/C=C/C23NC(=O)CCN2c2ccccc2C3(C)C)cc1 (centres undefined)	-3.9	55.0*
Cc1ccc(C2CC(=O)C3=C(C2)Nc2ccccc2N(C(=O)C2CC2)C3c2cccnc2)cc1 (centres undefined)	-3.5	33.0
O=C(Nc1nc2ccccc2s1)c1cc2cc(Cl)ccc2oc1=O	-2.4	-4.0
CCCCN(CC)S(=O)(=O)c1ccc(C(=O)Nc2nc(-c3ccccn3)cs2)cc1	-6.8	96.0*
COc1ccc(NC(=O)c2ccc3c(c2)OCO3)c(OC)c1	-3.8	-8.0
O=c1/c(=C/c2cc([N+](=O)[O-])ccc2F)sc2nc3ccccc3n12	-0.5	10.0
CC(C)c1ccc(NC(=O)C2CC2c2ccccc2)cc1 (centres undefined)	1.5	-4.8
COc1ccccc1C1CC(c2ccc(C)c(C)c2)=NN1C(=O)CN(C)C(C)=O (centres undefined)	-4.9	65.6*
CC(C)c1[nH]nc2c1C1(C(=O)Nc3ccc(F)cc31)C(C#N)=C(N)O2 (centres undefined)	-0.2	3.0
SMILES	Pf apPOL inh	mHTT CaM bind
COc1ccc(Cc2nnc(NC(=O)Nc3cccs3)o2)cc1	-0.9	53.6*
O=C(NCCc1c[nH]c2ccccc12)c1cc2n(n1)C(C(F)(F)F)CC(c1ccco1)N2 (centres undefined)	-2.4	61.5*
CCn1c(=O)c2c(ncn2Cc2cccc(F)c2)n(-c2cccc(C)c2)c1=O	6.1	9.7
Cc1cc(NS(=O)(=O)c2ccc(Nc3nc(-c4c(C)nc5ncccn45)cs3)cc2)no1	-2.0	22.0
COCCn1cc2c3c(cccc31)CN(C(=O)c1cccc(Cl)c1)CC2	-3.4	64.5*
CCC1C(=O)CN1S(=O)(=O)c1ccc(C)cc1 (centres undefined)	1.1	5.0
COc1ccccc1-c1nc(C2CCN(C(=O)c3cc4ccccc4[nH]3)CC2)no1	4.7	100.2*
Cc1ccc(N2C(=O)NC3CC2(C)Oc2ccc(Br)cc23)cc1C (centres undefined)	-1.8	36.0
CC(C)C(=O)NC(c1cccs1)c1cc([N+](=O)[O-])c2cccnc2c1O (centres undefined)	-4.7	100.0*
COc1cccc(C2CC(c3cc(C)ccc3C)=NN2C(=O)CN2CCCCC2)c1 (centres undefined)	-6.6	67.4*
COc1ccc(-n2nc3c(c2NC(=O)/C=C/c2cc(OC)c(OC)c(OC)c2)CSC3)cc1	-7.0	34.0
CCc1ccc(-c2csc(Nc3cccc(OC)c3)n2)cc1	2.2	67.1*
CCCN1CCC(=O)N([C@H](CSc2ccccc2)c2ccccc2)CC1	-6.6	33.9
COc1cccc(C2(O)CC(C(F)(F)F)=NN2C(=O)c2ccccc2[N+](=O)[O-])c1 (centres undefined)	-0.6	14.0
COc1cccc(C2=NC3(CCN(C)CC3)NC(c3cccc(OC)c3O)C2)c1 (centres undefined)	-1.4	25.3
CCOC(=O)C1=C(C)NC2=C(C(=O)c3ccccc32)C1c1ccc([N+](=O)[O-])cc1 (centres undefined)	-8.3	nt
COc1ccc(NS(=O)(=O)c2ccc(NS(=O)(=O)c3ccc(OC)cc3)cc2)cc1	-5.8	3.8
COc1ccc(OCc2ccccc2)c(C=O)c1	-34.7	-28.9
